Laboratory results from the supplement of paper PMC11732987, “Enantioselective OTUD7B fragment discovery through chemoproteomics screening and high-throughput optimisation” (Communications Chemistry, 2025).

Key:
Assay in all cases: log2 ratio of Biotin-Ahx-Ub-VS probe labelling (fragment/DMSO); higher = less target engagement (more negative = stronger competition), active = hit call of the paper (q ≤ 0.05, log2 ratio ≤ -1)
Details in all cases: compound concentration: 200 uM; treatment time: 3 h
[1] = molecular target: T1, USP42 (UniProt Q9H9J4)
T1 sequence (whole entry): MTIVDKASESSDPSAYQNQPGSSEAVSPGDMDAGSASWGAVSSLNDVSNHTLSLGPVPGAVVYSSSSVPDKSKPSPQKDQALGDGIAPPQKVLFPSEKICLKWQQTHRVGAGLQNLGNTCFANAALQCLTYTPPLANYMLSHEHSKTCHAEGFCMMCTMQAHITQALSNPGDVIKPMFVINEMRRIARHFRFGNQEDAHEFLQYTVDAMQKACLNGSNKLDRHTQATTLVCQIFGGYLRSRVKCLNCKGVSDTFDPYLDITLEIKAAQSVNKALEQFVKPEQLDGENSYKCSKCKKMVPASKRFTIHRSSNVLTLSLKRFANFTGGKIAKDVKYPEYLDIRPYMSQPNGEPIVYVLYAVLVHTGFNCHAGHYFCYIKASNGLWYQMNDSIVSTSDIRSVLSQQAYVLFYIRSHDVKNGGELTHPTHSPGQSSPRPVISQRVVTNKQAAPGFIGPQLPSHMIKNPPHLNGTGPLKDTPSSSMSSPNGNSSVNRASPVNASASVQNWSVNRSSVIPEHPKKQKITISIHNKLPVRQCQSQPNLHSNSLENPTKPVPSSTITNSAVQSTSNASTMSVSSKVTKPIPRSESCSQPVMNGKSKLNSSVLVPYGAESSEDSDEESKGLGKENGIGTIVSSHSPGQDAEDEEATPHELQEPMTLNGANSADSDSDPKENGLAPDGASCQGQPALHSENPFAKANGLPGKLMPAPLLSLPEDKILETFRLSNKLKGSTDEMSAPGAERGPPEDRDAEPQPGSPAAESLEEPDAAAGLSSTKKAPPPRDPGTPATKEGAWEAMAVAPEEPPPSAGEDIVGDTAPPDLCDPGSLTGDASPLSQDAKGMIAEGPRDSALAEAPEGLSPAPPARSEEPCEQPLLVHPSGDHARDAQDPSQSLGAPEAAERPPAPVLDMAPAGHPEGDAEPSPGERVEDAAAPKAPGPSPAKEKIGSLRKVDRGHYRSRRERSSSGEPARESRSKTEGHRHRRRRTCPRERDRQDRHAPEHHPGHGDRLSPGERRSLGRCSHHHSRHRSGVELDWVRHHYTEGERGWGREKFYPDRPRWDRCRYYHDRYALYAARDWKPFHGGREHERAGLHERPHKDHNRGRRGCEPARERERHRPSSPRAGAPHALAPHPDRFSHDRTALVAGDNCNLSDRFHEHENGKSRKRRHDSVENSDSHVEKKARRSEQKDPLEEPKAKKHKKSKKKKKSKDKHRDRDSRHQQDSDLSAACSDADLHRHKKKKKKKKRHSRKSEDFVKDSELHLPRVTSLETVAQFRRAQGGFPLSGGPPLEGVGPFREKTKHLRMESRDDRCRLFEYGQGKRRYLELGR
How it was run: (§1)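 HEK293T lysate (495 µg per sample, in Tris/CHAPS/IGEPAL buffer with protease inhibitors) was exposed in triplicate for 3 h to fragment at 200 µM or to vehicle, then to Biotin-Ahx-Ub-VS at 0.5 µM final for 1 h. Labelled DUBs were enriched on NeutrAvidin, digested with LysC and trypsin, and analysed by diaPASEF LC-MS/MS. Spectronaut label-free quantities were normalised to the global median, and values are average log2 ratios of fragment over vehicle from an unpaired t-test. Only proteins with ≥2 unique peptides were used.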

[2] = molecular target: USP46 (UniProt P62068)
Chain of USP46 (P62068 whole entry): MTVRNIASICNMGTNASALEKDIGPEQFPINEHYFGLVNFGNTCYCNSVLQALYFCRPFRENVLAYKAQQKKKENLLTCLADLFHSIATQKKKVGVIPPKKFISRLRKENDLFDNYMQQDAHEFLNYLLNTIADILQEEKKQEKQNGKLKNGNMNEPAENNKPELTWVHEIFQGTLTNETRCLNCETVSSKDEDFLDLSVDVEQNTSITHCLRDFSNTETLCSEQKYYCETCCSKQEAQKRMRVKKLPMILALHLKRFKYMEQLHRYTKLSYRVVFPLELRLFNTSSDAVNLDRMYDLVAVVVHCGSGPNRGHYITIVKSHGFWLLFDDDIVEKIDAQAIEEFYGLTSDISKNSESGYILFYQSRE
How it was run: as §1

[3] = molecular target: T2, USP47 (UniProt Q96K76)
T2 sequence (whole entry): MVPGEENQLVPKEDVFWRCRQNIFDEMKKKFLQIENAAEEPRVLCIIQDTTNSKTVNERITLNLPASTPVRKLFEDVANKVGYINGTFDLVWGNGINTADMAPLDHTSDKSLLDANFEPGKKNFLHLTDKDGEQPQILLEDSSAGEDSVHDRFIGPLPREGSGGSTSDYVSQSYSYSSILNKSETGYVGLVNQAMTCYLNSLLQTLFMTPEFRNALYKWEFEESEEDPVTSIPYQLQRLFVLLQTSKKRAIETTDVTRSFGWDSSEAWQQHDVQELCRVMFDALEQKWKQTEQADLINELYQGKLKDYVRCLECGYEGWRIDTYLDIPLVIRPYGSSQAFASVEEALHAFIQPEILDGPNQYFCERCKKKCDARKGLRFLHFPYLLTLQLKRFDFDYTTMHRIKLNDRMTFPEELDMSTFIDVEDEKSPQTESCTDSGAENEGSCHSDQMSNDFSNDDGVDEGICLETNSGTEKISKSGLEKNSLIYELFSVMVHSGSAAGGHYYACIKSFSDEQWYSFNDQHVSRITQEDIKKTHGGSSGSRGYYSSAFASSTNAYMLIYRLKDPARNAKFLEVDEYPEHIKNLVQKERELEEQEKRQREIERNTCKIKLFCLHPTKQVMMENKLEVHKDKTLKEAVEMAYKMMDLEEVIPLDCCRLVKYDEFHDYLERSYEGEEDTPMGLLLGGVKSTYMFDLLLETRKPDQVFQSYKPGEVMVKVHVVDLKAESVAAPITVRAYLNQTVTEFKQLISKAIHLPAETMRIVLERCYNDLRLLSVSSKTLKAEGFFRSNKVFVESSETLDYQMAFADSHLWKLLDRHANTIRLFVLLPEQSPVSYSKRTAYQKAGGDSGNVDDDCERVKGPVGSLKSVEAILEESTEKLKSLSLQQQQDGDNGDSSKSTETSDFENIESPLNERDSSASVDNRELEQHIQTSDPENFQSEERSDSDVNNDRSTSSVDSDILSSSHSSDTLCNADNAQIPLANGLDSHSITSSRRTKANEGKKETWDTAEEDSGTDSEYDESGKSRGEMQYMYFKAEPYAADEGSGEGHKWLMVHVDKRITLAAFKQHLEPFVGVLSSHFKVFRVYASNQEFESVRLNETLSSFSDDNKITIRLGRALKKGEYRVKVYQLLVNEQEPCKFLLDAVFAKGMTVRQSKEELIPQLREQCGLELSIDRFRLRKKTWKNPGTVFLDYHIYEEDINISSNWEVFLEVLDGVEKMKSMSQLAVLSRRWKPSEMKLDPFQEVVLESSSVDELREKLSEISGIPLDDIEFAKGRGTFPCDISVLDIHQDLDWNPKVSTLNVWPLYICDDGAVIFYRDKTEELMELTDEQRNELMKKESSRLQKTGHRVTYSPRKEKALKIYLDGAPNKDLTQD
How it was run: as §1

[4] = molecular target: T3, USP48 (UniProt Q86UV5)
T3 sequence (whole entry): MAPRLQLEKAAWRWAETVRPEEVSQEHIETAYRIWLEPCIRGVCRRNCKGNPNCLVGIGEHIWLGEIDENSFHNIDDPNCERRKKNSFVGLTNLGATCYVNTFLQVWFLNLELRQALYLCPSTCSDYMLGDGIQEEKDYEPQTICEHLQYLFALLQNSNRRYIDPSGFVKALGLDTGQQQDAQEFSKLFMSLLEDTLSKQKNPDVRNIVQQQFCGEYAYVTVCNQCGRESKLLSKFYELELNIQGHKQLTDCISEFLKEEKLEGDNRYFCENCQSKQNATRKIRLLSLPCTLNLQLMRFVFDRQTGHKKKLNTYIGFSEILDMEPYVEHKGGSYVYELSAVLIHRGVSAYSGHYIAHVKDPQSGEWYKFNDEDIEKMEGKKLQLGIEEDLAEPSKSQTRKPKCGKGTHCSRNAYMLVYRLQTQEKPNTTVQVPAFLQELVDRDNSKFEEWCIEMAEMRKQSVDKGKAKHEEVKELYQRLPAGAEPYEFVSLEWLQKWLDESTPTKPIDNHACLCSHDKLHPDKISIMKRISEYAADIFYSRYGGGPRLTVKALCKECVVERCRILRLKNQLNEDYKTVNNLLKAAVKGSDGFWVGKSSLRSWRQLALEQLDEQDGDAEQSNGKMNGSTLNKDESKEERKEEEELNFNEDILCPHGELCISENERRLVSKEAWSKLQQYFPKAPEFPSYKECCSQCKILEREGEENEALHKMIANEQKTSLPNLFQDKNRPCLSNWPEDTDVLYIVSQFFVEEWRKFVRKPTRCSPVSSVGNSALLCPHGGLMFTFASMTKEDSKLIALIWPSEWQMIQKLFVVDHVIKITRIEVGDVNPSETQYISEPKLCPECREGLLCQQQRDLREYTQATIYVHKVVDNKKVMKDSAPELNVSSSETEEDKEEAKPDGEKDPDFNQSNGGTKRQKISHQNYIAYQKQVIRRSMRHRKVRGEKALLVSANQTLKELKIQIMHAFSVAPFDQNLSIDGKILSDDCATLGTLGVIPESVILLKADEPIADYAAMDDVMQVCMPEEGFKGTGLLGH
How it was run: as §1

[5] = molecular target: T4, USP5 (UniProt P45974)
T4 sequence (whole entry): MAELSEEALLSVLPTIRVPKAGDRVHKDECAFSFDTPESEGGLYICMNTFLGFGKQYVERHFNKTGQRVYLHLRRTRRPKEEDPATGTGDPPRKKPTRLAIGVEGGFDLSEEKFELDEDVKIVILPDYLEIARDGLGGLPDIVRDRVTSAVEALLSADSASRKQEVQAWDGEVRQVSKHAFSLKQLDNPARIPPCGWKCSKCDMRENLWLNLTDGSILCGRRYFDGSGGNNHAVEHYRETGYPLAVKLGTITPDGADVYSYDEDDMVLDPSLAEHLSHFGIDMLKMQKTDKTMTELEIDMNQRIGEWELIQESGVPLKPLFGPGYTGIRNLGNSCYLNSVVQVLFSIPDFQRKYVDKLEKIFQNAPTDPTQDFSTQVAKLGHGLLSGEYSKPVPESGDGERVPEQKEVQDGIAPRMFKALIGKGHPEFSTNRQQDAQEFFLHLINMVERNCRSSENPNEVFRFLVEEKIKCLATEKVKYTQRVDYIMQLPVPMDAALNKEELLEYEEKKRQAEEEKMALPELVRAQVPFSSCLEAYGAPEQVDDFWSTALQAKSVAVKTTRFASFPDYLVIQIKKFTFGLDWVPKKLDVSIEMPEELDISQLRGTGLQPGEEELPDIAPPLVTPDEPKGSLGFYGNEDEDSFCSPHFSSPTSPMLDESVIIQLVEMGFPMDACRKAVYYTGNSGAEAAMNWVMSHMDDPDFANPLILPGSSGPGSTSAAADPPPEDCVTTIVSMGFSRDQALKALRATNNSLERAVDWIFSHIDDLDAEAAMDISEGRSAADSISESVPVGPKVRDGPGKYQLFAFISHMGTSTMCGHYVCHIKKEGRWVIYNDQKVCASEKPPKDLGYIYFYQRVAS
How it was run: as §1

[6] = molecular target: USP54 (UniProt Q70EL1)
Chain of USP54 (Q70EL1 whole entry): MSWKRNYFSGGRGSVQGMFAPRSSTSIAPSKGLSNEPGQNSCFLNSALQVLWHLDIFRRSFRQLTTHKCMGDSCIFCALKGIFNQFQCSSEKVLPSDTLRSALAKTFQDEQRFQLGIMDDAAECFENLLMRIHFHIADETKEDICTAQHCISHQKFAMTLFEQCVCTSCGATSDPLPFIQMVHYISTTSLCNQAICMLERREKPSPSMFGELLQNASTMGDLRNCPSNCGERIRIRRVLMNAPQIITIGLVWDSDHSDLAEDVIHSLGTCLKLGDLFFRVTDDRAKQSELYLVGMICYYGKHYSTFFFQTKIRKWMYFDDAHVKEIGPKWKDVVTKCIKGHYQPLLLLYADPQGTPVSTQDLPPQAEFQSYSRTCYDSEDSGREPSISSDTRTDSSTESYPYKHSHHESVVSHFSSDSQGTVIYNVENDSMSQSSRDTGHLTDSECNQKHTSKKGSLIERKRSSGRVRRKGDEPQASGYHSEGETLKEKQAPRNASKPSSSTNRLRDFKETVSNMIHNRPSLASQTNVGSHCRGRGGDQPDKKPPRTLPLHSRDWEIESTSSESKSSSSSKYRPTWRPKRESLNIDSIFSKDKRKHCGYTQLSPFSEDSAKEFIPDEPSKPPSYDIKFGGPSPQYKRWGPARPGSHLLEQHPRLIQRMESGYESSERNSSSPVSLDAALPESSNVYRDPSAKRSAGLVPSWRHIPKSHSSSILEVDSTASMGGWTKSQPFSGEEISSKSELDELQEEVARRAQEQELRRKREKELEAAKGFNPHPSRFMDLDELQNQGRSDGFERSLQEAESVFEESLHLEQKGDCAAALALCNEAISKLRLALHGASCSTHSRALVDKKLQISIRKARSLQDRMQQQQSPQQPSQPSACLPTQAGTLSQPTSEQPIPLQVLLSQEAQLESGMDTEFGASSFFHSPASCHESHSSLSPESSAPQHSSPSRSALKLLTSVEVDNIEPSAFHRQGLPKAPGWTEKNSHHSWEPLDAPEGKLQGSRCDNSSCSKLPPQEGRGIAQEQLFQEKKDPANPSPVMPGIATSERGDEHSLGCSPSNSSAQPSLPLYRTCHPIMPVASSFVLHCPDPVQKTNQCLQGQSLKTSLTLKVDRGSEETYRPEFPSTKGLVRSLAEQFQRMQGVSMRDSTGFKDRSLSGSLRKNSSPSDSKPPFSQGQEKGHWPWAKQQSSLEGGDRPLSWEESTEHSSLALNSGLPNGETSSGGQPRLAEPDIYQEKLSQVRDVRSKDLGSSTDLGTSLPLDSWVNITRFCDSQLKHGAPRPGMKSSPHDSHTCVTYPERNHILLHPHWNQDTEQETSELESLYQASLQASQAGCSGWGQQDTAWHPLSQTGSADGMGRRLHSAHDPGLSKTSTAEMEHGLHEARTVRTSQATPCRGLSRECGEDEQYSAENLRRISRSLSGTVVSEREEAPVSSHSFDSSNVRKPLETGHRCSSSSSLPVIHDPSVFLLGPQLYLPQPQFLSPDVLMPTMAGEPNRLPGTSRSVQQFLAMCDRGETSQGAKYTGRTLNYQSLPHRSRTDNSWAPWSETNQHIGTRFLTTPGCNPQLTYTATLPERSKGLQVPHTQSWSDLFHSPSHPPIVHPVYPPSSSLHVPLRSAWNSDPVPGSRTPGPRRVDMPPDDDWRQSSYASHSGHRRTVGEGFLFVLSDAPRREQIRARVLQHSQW
How it was run: as §1

[7] = molecular target: USP7 (UniProt Q93009)
Chain of USP7 (Q93009 whole entry, looked up): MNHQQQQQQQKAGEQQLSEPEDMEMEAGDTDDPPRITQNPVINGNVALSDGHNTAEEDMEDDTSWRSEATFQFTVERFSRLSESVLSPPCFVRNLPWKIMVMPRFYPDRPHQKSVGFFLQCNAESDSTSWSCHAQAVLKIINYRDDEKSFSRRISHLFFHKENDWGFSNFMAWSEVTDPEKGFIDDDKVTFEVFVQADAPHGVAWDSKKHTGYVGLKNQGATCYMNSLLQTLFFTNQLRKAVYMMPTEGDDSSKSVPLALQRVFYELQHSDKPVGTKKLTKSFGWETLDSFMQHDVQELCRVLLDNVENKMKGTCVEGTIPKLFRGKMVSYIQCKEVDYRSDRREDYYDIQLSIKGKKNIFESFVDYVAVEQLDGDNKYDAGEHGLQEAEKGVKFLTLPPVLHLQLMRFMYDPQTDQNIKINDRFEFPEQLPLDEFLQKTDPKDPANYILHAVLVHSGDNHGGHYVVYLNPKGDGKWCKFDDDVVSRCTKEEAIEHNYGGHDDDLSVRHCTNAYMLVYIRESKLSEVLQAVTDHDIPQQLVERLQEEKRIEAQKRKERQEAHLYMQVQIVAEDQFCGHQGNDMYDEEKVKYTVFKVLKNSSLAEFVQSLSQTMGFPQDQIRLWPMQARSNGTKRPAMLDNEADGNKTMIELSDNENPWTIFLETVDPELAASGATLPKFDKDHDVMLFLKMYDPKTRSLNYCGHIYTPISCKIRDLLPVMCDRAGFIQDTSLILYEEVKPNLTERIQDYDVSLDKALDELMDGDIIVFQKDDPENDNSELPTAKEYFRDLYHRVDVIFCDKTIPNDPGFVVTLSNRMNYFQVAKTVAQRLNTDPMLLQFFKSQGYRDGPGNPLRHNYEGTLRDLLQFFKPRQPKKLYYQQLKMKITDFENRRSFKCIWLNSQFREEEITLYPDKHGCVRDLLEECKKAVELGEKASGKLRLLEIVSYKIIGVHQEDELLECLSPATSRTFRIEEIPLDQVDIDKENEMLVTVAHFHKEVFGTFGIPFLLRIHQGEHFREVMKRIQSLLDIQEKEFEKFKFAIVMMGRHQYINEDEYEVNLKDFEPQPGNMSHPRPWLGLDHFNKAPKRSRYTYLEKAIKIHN
How it was run: as §1

[8] = molecular target: T5, USP8 (UniProt P40818)
T5 sequence (whole entry): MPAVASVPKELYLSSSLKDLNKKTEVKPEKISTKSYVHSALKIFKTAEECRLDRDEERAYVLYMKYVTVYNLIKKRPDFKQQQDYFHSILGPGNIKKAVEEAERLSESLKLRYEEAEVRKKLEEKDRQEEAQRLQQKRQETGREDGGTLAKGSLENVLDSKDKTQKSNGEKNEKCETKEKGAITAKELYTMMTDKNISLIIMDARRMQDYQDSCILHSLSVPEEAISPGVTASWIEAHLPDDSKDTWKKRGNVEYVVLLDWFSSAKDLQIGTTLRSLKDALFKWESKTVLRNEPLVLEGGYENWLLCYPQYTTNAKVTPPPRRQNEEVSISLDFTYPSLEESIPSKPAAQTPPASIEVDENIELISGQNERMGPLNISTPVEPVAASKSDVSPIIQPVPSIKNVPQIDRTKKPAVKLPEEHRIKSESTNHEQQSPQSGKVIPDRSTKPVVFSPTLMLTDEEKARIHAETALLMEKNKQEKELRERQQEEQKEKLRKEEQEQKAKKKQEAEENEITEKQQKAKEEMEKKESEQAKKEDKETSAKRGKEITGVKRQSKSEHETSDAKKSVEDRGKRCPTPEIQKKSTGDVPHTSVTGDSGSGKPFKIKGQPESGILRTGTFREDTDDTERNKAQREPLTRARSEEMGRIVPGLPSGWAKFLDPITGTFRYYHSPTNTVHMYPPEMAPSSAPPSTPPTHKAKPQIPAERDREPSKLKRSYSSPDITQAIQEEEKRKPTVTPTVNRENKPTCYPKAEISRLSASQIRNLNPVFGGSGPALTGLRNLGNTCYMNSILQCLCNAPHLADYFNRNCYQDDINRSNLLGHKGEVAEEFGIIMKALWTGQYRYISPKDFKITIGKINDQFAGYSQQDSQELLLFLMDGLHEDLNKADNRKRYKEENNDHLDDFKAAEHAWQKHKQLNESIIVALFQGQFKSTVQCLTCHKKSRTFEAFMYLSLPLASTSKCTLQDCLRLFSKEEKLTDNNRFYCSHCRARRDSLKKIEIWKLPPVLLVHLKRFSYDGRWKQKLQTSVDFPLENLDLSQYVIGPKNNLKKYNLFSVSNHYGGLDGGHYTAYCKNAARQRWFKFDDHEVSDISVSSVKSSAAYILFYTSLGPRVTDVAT
How it was run: as §1

Measured: log2 ratio of Biotin-Ahx-Ub-VS probe labelling

CCN(C(=O)CCl)C1CCCCC1
inactive: [1] 0.177 | [2] -0.202 | [3] -0.157 | [4] -0.238 | [5] 0.443 | [6] 0.0425 | [7] -0.372 | [8] 0.0715
